# Target: SIRPD
# Experiment: pooled miR-30 sensor sort-seq; sequence = guide strand
# Conditions: shRNA
# Also: reference of the scale not given here.
row,Sequence,sensor-assay potency score (higher = more potent)
1,TACTCCTTGATAGCTCTTCCTT,-0.857
2,TGAACCACAAGACAGGTCCATT,-1.29
3,ATTTATTGTACGATCAAGCTGG,0.545
4,TACAGTCTGTGACATCTCCGTT,-0.562
5,TTAATTTCCGGTTTGGCCCTGT,0.897

# Target: SIRT4
# Experiment: as above
# Conditions: shRNA
row,Sequence,sensor-assay potency score (higher = more potent)
1,ATGTTCAGTATTGCAATCGGGA,-1.33
2,ATACCTGCAAGGATGATCCCAC,0.445
3,TTCTTTTACACGCTTGTGCACA,-0.806
4,TGTAACTCTTTGACCTTCTCAG,0.0606
5,TTTTGCTGACCTGAAAGTCAAC,-1.46
6,TTTTCTGACCTGTAGTCTGGTA,-0.377
7,TTGTGCACAAAATCAACCTTGT,0.469
8,TTGAACGCAGGTTGGGACCTGA,0.0552
9,TTTTTCTGACCTGTAGTCTGGT,0.35
10,TATTGCAATCGGGAGCTTCTTC,-0.488
11,TTTCTGACCTGTAGTCTGGTAT,-0.224

# Target: SIRT7
# Experiment: as above
# Conditions: shRNA
row,Sequence,sensor-assay potency score (higher = more potent)
1,TTCTTTAGAACCTTCAGGCTGG,0.828
2,TCCGTCACATCGAACACCCGCA,-0.639
3,ATGACGTCATCACACTTCCCAT,-1.31
4,TTCTTCACCAGCACGCAGGGGA,-0.0799
5,TAACGCTTCTCCCTTTCTGAAG,-1.56
6,TGGGTACTTCTTTAGAACCTTC,-0.762
7,TAGACGACCAAGTATTTGGCGT,-0.403
8,TTCTGAAGCAGTGTCCACACTC,-0.449
9,TTCAATGTACATGTTCCCGTGG,0.307
10,TTGGTCATGCACCAGAGGCGTG,-1.42
11,TTCTGCACAGCGACTTCCGACT,-1.07
12,TGAAGCAGTGTCCACACTCCAT,-1.07

# Target: SIX1
# Experiment: as above
# Conditions: shRNA
row,Sequence,sensor-assay potency score (higher = more potent)
1,ATATTTGTGAAAGTCCACCATT,-0.953
2,TTCTATTTACAAGTGTCCCTAG,0.0217
3,AACAACTCCAGAAACAAGCTGC,-0.198
4,TTTCTATTTACAAGTGTCCCTA,-0.676
5,TTTATGCGCAAACAACTCCAGA,-1.43
6,TTCTTGTGCAGGTGGTCGCAGG,-1.02
7,TACAAGTGTCCCTAGTCGCTGC,0.379
8,TTAAGCTTGAGATCGCTGTTGG,0.117
9,TTCTGAGCTGGACATGAGCGGC,-1.35
10,TTGTTTTCGGTGTTCTCCCTTT,-0.196
11,TTCTCCTTGAAGCAGTAGCTGG,-1.4
12,TTGAGTACGCTCTCGTTCTTGT,-0.00831

# Source: the OligoGym collection
